“And” between values parts separate entries of the source, which are not always exact repeats. Equal values may be shown once. The source made the active and inactive calls. Rule for the calls: active = hit-call score of the fitted dose curve at least 0.9, where 1 is the maximum; inactive = score below 0.9.
How the values were obtained:
[1] = ATG_GRE_CIS: Attagene CIS-FACTORIAL HepG2 Assay for human Glucocorticoid Response Elements (GRE) (AID 2282947); conditions: HepG2 GRE cis-reporter, Attagene multiplex mRNA; actives raise or lower the signal
How it was run: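 Following 24 h chemical exposure of transiently transfected HepG2 cells, total RNA was reverse-transcribed and reporter cDNA amplified, fluorescently labelled and sized by capillary electrophoresis. Signal gain or loss was fitted relative to DMSO vehicle.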

[2] = ATG_ISRE_CIS: Attagene CIS-FACTORIAL HepG2 Assay for human Interferon Regulatory Factor 1 (IRF1) binding to an Interferon-Stimulated Response Element (ISRE) (AID 2282948); conditions: HepG2 ISRE cis-reporter (Attagene), mRNA transcription readout; actives raise or lower the signal
How it was run: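 Transfected HepG2 (multiple reporter transcription units, cis elements) dosed 24 h. RNA → oligo(dT) RT → PCR → 6-FAM primer extension → HpaI → CE. DMSO = negative control/baseline.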

[3] = ATG_M_32_CIS: Attagene CIS-FACTORIAL HepG2 Assay for M32 Transcription Factor (Internal Marker) (AID 2282949); conditions: HepG2 Attagene cis-factorial M32 reporter, mRNA; actives raise or lower the signal;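 note: background control marker of the multiplexed CIS panel rather than a real target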
How it was run: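 HepG2 cells transiently transfected with multiplexed cis-regulated reporter units, dosed 24 h. Reporter mRNA quantified by RT-PCR, 6-FAM labelling, HpaI digestion and capillary electrophoresis; bidirectional fit vs DMSO.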

[4] = ATG_M_06_CIS: Attagene CIS-FACTORIAL HepG2 Assay for M06 Transcription Factor (Internal Marker) (AID 2282950); conditions: HepG2 Attagene CIS-FACTORIAL M06 internal marker reporter; actives raise or lower the signal
How it was run: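 HepG2 liver cells, 24 h exposure. Reporter transcripts from transfected cis-element constructs quantified by RT-PCR/capillary electrophoresis fluorescence. Bidirectional curve fit against DMSO.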

[5] = target: Hepatocyte nuclear factor 6 (Homo sapiens) (UniProt Q9UBC0); experiment: ATG_HNF6_CIS: Attagene CIS-FACTORIAL HepG2 Assay for human Hepatocyte Nuclear Factor 6 (HNF6) (AID 2282952); conditions: HepG2 Attagene cis-factorial HNF6 reporter transcription; actives raise or lower the signal
Chain of Hepatocyte nuclear factor 6 (Homo sapiens) (Q9UBC0 whole entry, looked up): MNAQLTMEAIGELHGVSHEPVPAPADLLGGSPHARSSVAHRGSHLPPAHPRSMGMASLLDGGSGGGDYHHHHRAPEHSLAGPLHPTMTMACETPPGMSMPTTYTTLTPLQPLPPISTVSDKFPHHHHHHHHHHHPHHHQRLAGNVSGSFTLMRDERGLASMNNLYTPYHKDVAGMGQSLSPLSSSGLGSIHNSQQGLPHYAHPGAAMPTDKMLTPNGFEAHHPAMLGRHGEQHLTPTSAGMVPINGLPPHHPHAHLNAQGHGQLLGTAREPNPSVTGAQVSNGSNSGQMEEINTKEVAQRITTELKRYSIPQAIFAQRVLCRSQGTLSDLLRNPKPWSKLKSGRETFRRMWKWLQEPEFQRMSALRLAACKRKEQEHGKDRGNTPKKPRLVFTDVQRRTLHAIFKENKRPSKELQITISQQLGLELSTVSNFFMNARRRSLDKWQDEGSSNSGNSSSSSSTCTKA
How it was run: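 HepG2 cells transiently transfected with cis-element-driven multiple reporter transcription units, dosed 24 h; reporter mRNA quantified by RT-PCR, FAM primer extension, HpaI digestion and capillary electrophoresis; bidirectional fit versus DMSO baseline.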

[6] = target: Heat shock factor protein 1 (Homo sapiens) (UniProt Q00613); experiment: ATG_HSE_CIS: Attagene CIS-FACTORIAL HepG2 Assay for human Heat Shock Transcription Factor 1 (HSE) (AID 2282953); conditions: HepG2 HSE cis-reporter, Attagene RNA transcription; actives raise or lower the signal
Chain of Heat shock factor protein 1 (Homo sapiens) (Q00613 whole entry, looked up, the tested form may be a part): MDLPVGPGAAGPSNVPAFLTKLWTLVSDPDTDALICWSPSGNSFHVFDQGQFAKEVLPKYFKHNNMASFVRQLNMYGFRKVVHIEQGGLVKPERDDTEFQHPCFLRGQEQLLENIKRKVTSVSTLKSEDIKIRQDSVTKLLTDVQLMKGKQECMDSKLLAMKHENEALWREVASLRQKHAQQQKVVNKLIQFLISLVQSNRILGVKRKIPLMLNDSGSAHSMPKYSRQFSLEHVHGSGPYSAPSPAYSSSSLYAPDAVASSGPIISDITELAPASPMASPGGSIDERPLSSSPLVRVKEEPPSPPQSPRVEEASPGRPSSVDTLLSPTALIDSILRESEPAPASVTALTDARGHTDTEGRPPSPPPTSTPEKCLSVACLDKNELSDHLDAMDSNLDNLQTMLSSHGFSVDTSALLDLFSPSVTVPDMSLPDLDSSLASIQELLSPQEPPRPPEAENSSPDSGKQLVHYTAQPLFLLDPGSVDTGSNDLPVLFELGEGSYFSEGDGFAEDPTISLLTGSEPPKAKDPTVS
How it was run: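 Endogenous transcription factor activity captured via cis-promoter reporter units transfected into HepG2; treatment lasted 24 h. Fluorescence intensity of reporter fragments analysed with bidirectional curve fitting, DMSO baseline.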

[7] = ATG_MRE_CIS: Attagene CIS-FACTORIAL HepG2 Assay for human Metal Responsive Element (MRE) (AID 2282954); conditions: HepG2 MRE cis-reporter transcription, Attagene multiplex; actives raise or lower the signal
How it was run: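 Step one: transfect HepG2 with cis-regulated reporter units. Step two: dose 24 h. Step three: isolate RNA, RT-PCR, 6-FAM label, HpaI digest, capillary electrophoresis. Fit bidirectionally to DMSO.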

[8] = ATG_PBREM_CIS: Attagene CIS-FACTORIAL HepG2 Assay for human Phenobarbital-responsive Enhancer Module (PBREM) (AID 2282955); conditions: HepG2 PBREM cis-reporter, Attagene multiplexed transcription; actives raise or lower the signal
How it was run: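 Cells were transfected with cis-element reporter units and treated for 24 h, after which RNA was extracted and reporter transcripts measured by RT-PCR and capillary electrophoresis.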

[9] = target: Paired box protein Pax-6 (Homo sapiens) (UniProt P26367); experiment: ATG_Pax6_CIS: Attagene CIS-FACTORIAL HepG2 Assay for human Paired Box 6 (PAX6) (AID 2282956); conditions: HepG2 CIS-FACTORIAL PAX6 reporter transcription, RNA readout; actives raise or lower the signal
Chain of Paired box protein Pax-6 (Homo sapiens) (P26367 whole entry, looked up): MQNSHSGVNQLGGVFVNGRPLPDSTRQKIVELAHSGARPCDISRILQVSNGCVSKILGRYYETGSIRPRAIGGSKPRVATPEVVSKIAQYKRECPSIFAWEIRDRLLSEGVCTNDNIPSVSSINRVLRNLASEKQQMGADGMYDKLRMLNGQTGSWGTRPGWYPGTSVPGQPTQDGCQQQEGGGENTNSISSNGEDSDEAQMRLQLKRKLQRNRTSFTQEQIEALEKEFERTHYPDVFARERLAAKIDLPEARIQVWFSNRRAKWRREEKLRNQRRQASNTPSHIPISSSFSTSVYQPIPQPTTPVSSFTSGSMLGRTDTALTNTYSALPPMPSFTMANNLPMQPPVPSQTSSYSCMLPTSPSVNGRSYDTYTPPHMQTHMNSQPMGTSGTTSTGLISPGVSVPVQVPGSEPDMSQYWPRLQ
How it was run: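 Transient MRTU transfection of HepG2 → compound exposure 24 h → TriZol RNA, oligo(dT) RT → PCR, 6-FAM primer extension, HpaI cut → capillary electrophoresis; activity fitted both directions against DMSO.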

[10] = ATG_PXRE_CIS: Attagene CIS-FACTORIAL HepG2 Assay for human Pregnane X Receptor Element (PXRE) (AID 2282957); conditions: HepG2 Attagene CIS-FACTORIAL PXRE reporter, mRNA; actives raise or lower the signal
How it was run: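 HepG2 cells transiently transfected with cis-regulated multiple reporter transcription units; endogenous factor activity measured as reporter mRNA 24 h after dosing. RT-PCR, fluorescent primer extension, HpaI digestion, capillary electrophoresis; bidirectional fit versus DMSO baseline.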

[11] = ATG_PPRE_CIS: Attagene CIS-FACTORIAL HepG2 Assay for human Peroxisome Proliferator-activated Response Element (PPRE) (AID 2282958); conditions: HepG2 PPRE cis-element reporter, Attagene transcription factor profiling; actives raise or lower the signal
How it was run: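 In this cell-based multiplex, a PPRE cis element drives a reporter sequence in transiently transfected HepG2 cells. Following 24 h treatment, labeled cDNA amplicons are sized and quantified by capillary electrophoresis, with DMSO defining baseline.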

[12] = ATG_RORE_CIS: Attagene CIS-FACTORIAL HepG2 Assay for human RAR-related Orphan Receptor Element (RORE) (AID 2282959); conditions: HepG2 Attagene cis-factorial RORE reporter, mRNA; actives raise or lower the signal
How it was run: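 Endogenous factor activity at a cis response element is read as reporter transcript levels in HepG2 cells, 24 h post-dose. Transcripts are quantified by RT-PCR with capillary electrophoresis, and data fitted in both directions against DMSO.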

[13] = ATG_SREBP_CIS: Attagene CIS-FACTORIAL HepG2 Assay for human Sterol Regulatory Element Binding (SREBP) (AID 2282962); conditions: HepG2 Attagene cis-factorial SREBP reporter, mRNA; actives raise or lower the signal
How it was run: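 Transfected HepG2 (cis-regulated reporter library, endogenous TFs) → compound 24 h → total RNA → oligo(dT) RT → reporter-specific PCR → FAM primer extension, HpaI cut → CE fluorescence. Fit bidirectional vs DMSO.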

[14] = target: Signal transducer and activator of transcription 3 (Homo sapiens) (UniProt P40763); experiment: ATG_STAT3_CIS: Attagene CIS-FACTORIAL HepG2 Assay for human Signal Transducer and Activator of Transcription 3 (STAT3) (AID 2282963); conditions: HepG2, Attagene cis-factorial STAT3 reporter transcription; actives raise or lower the signal
Chain of Signal transducer and activator of transcription 3 (Homo sapiens) (P40763 whole entry, looked up): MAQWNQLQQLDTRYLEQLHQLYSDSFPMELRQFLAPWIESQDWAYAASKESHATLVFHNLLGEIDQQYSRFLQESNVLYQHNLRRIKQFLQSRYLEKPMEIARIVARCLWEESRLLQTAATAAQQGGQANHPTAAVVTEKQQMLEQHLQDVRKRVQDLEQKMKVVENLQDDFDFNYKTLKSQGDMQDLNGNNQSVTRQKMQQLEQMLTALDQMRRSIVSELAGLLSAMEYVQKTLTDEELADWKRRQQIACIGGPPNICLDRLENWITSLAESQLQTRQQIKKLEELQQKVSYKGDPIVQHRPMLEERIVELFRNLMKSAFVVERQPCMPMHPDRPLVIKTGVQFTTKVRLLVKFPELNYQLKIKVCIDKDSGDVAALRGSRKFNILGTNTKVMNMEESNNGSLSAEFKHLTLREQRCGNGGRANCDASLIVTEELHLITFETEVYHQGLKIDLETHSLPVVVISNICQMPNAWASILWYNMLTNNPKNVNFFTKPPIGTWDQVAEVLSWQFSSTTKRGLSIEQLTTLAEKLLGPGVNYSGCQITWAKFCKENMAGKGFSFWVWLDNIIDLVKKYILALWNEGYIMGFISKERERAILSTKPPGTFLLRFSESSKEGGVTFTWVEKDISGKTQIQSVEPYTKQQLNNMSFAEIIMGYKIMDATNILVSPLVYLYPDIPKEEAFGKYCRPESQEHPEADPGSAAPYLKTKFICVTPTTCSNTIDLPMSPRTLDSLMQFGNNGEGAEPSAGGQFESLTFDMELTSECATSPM
How it was run: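 Transcript-level reporter assay. HepG2 transient MRTU transfection, 24 h exposure, fluorescence detection after RT-PCR and CE; DMSO baseline.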

[15] = ATG_TA_CIS: Attagene CIS-FACTORIAL HepG2 Assay for human TA Basal Promoter (AID 2282964); conditions: HepG2 Attagene CIS-factorial TA basal promoter reporter; actives raise or lower the signal
How it was run: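 Fluorescence from labelled RT-PCR reporter fragments, separated by capillary electrophoresis, gives the signal. Cells: HepG2 transiently carrying multiple reporter units, 24 h chemical dosing. Gain or loss relative to DMSO.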

[16] = ATG_TCF_b_cat_CIS: Attagene CIS-FACTORIAL HepG2 Assay for human T-Cell-Factor with beta-catenin (TCF/b-cat) (AID 2282965); conditions: HepG2 TCF/beta-catenin cis-reporter transcription, actives raise or lower the signal
How it was run: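 Using capillary electrophoresis as the read-out, labelled reporter cDNA fragments from transiently transfected HepG2 were sized and quantified. Exposure lasted 24 hours; activity in either direction was referenced to DMSO.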

[17] = target: Hypoxia-inducible factor 1-alpha (Homo sapiens) (UniProt Q16665); experiment: ATG_HIF1a_CIS: Attagene CIS-FACTORIAL HepG2 Assay for human Hypoxia Inducible Factor 1 (HIF1A) (AID 2282951); conditions: HepG2 Attagene cis-factorial HIF1a reporter transcription; actives raise or lower the signal
Chain of Hypoxia-inducible factor 1-alpha (Homo sapiens) (Q16665 whole entry, looked up): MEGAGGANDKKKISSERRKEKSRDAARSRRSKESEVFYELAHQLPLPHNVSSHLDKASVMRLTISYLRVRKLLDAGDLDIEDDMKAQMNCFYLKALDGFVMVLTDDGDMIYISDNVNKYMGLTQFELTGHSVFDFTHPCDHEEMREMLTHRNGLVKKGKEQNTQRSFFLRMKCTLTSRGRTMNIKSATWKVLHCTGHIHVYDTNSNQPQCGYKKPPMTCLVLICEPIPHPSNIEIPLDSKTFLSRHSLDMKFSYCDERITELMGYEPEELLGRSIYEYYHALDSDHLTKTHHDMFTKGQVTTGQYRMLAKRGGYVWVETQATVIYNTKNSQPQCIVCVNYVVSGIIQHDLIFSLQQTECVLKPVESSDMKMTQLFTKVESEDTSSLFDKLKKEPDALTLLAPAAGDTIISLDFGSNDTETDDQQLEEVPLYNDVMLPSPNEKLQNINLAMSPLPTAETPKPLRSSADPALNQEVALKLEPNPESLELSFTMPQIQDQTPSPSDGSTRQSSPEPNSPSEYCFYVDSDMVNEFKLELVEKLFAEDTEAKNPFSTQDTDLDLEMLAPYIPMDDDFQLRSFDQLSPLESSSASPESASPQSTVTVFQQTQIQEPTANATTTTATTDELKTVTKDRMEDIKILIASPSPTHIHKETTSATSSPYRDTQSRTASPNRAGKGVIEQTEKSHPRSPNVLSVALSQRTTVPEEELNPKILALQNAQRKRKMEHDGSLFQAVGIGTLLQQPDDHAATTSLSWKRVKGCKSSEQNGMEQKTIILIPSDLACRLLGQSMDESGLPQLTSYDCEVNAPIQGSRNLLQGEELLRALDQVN
How it was run: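 Fluorescence intensity of capillary-separated, 6-FAM-labelled reporter amplicons gives mRNA induction in HepG2 cells carrying transfected cis-promoter reporter units; cells exposed 24 h, responses fitted up or down from DMSO.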

[18] = ATG_Sox_CIS: Attagene CIS-FACTORIAL HepG2 Assay for human SRY-box transcription factor (SOX) (AID 2282960); conditions: HepG2 Attagene cis-factorial SOX reporter, mRNA; actives raise or lower the signal
How it was run: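 Measures mRNA induction of a SOX1-associated reporter in HepG2 after 24 h dosing. Fluorescently labelled RT-PCR fragments are separated by capillary electrophoresis, and gain or loss relative to DMSO control is fitted.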

[19] = target: Transcription factor Sp1 (Homo sapiens) (UniProt P08047); experiment: ATG_Sp1_CIS: Attagene CIS-FACTORIAL HepG2 Assay for human Specificity Protein 1 (Sp1) (AID 2282961); conditions: HepG2 Sp1 cis-reporter transcription, actives raise or lower the signal
Chain of Transcription factor Sp1 (Homo sapiens) (P08047 whole entry, looked up): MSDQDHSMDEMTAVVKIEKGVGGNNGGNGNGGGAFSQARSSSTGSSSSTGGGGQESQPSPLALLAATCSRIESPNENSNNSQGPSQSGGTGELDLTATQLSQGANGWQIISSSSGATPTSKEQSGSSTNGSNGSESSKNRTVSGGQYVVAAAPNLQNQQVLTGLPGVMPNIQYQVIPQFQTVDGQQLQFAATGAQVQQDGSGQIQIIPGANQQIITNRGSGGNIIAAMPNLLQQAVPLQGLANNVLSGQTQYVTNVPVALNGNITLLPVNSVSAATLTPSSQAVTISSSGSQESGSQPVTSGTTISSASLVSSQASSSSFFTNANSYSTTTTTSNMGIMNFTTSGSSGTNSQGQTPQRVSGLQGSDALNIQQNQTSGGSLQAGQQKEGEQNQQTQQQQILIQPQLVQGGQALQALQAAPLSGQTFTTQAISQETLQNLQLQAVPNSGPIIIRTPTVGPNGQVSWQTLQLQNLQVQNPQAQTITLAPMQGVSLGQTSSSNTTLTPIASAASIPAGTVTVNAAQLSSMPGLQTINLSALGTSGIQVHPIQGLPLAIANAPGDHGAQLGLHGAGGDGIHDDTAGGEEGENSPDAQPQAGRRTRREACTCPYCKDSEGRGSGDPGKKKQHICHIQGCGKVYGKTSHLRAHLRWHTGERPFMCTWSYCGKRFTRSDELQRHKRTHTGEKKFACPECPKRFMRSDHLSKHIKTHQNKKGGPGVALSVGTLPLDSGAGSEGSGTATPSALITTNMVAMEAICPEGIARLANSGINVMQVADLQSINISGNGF
How it was run: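 Cells: HepG2, transiently transfected with cis-regulated multiplexed reporters. Exposure: 24 h. Detection: reporter transcripts amplified, fluorescently labeled, restriction-digested and sized by capillary electrophoresis. Analysis: bidirectional fit relative to DMSO.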

Measured: AC50

O=C1NC(=O)C(c2ccccc2)(c2ccccc2)N1
not listed: [17] | [18] | [19]
inactive: all other assays above

C/C=C/c1ccc(OC)cc1
not listed: [1] | [7] | [18] | [19]
inactive: all other assays above

CCc1cc(C2=C(C(=O)O)N(c3ccccc3C(F)(F)F)S(=O)(=O)c3ccccc32)cc2c1OCO2
active: [2] 149 µM | [6] 154 µM | [8] 19.8 µM | [10] 2.14 µM | [13] 26.6 µM | [16] 122 µM
not listed: [7] | [11] | [19]
inactive: all other assays above

Oc1ccccc1O
active: [12] 23.2 µM
not listed: [7] | [17]
inactive: all other assays above

CC(=O)CC(c1ccccc1)c1c(O)c2ccccc2oc1=O (centres undefined)
active: [10] 59.1 µM and 59.7 µM
not listed: [1] | [6] | [7] | [8] | [11] | [14] | [19]
inactive: all other assays above

CCCCCCCC(=O)OC
active: [17] 68.3 µM
not listed: [1]
inactive: all other assays above

Cc1ccc(-c2cc(C(F)(F)F)nn2-c2ccc(S(N)(=O)=O)cc2)cc1
active: [7] 6.28 µM | [10] 2.58 µM
not listed: [8] | [12] | [14] | [19]
inactive: all other assays above
